# Data from PubChem BioAssay.
# Records with an inconclusive call do not appear. Activity calls are given as the source filed them. Unless noted, the limit is not given here; nearly all actives have AC50 up to about 26 µM.
# Experiments:
# [1] = growth inhibition of DIPG glioma cells, dose response, cell-based, SU-DIPG-XVII, MIPE5.0, CellTiter-Glo, qHTS (AID 1347060); conditions: SU-DIPG-XVII viability, CellTiter-Glo ATP luminescence;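 as to AC50: cells exposed to compound for 48 hours before viability readout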
# [2] = growth inhibition of DIPG glioma cells, dose response, cell-based, SU-DIPG-XIII, MIPE5.0, CellTiter-Glo, qHTS (AID 1347064; cut-off not given, nearly all actives have AC50 up to about 23 µM;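 as to AC50: cells exposed to compound for 48 hours before the viability read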); conditions: SU-DIPG-XIII viability, CellTiter-Glo ATP luminescence
# [3] = JHH-DIPG-1 glioma cell viability, MIPE5.0 library, CellTiter-Glo luminescence, qHTS (AID 1347067); conditions: JHH-DIPG-1 glioma viability, CellTiter-Glo ATP luminescence;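 also: cells exposed to compound for 48 hours before readout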
# [4] = LFS_MB_P medulloblastoma growth inhibition, cell-based, chromothripsis tumors, cisplatin or BGB combos (AID 1671449; in the data active = inhibition above about 80%;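 also: cells exposed for 96 hours; 0% = vehicle DMSO and 100% = killing by high DMSO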); conditions: LFS_MB_P medulloblastoma cells
# [5] = HDN33 neuroblastoma growth inhibition, cell-based, chromothripsis tumors, cisplatin or BGB combos (AID 1671450; in the data active = inhibition above about 80%;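 also: cells exposed to compound for four days; 0% = vehicle DMSO and 100% = cell killing by high DMSO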); conditions: HDN33 neuroblastoma cells, stronger effect = higher value
# [6] = ICB984 medulloblastoma cell growth inhibition, synergistic combos for chromothripsis tumors, cisplatin or BGB combos (AID 1671451; call rule not given here;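 also: cells exposed for 96 hours before readout; 0% = vehicle DMSO and 100% = killing by high DMSO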); conditions: ICB984 medulloblastoma cells, drug combinations, stronger effect = higher value
# [7] = LFS_MB_1R medulloblastoma cell growth inhibition, synergistic combos for chromothripsis tumors, cisplatin or BGB combos (AID 1671452; in the data active = inhibition above about 80%;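 also: cells exposed for 96 hours before readout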); conditions: LFS_MB_1R medulloblastoma cells, stronger effect = higher value
# [8] = HTB85 osteosarcoma cell growth inhibition, synergistic combos for chromothripsis tumors, BGB or cisplatin IC20 combos (AID 1671453; in the data active = inhibition above about 80%;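 also: cells exposed for 96 hours before readout; 0% = vehicle DMSO and 100% = high DMSO killing control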); conditions: HTB85 osteosarcoma cells, drug combinations, stronger effect = higher value
# [9] = CRL2098 osteosarcoma cell growth inhibition, synergistic combos for chromothripsis tumors, BGB or cisplatin IC20 combos (AID 1671454; in the data active = inhibition above about 80%;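 also: cells exposed for 96 h before readout; 0% = vehicle DMSO and 100% = killing by high DMSO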); conditions: CRL2098 osteosarcoma cells, drug combinations, stronger effect = higher value
# [10] = HD-MB03 medulloblastoma cell growth inhibition, synergistic combos for chromothripsis tumors, BGB or cisplatin IC20 combos (AID 1671455; in the data active = inhibition above about 83%;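 also: 0% = vehicle DMSO and 100% = high DMSO as cytotoxic control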); conditions: HD-MB03 medulloblastoma cells, stronger effect = higher value
# [11] = UWB1.289 ovarian carcinoma cell growth inhibition, synergistic combos for chromothripsis tumors, BGB or cisplatin combos (AID 1671456; in the data active = inhibition above about 80%;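 also: cells exposed to compound for four days; 0% = vehicle DMSO and 100% = killing by high DMSO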); conditions: UWB1.289 ovarian carcinoma cells, stronger effect = higher value
# [12] = LFS_MB_2R medulloblastoma cell growth inhibition, synergistic combos for chromothripsis tumors, cisplatin combos (AID 1671457; in the data active = inhibition above about 80%;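 also: cells exposed to compound for four days before readout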); conditions: LFS_MB_2R medulloblastoma cells, stronger effect = higher value
# [13] = MDA-MB-436 breast carcinoma cell growth inhibition, synergistic combos for chromothripsis tumors, BGB or cisplatin combos (AID 1671458; call rule not given here;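 also: cells exposed for 96 hours; 0% = vehicle DMSO and 100% = killing by high DMSO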); conditions: MDA-MB-436 breast carcinoma growth inhibition, drug combinations, stronger effect = higher value
# [14] = UWB1.289_BRCA1 ovarian cancer growth, cell-based, BGB or cisplatin combinations (AID 1671459; in the data active = inhibition above about 80%); conditions: UWB1.289 BRCA1 ovarian carcinoma, drug combinations, stronger effect = higher value
# [15] = human astrocyte viability loss, single and combined drugs, cytotoxicity control for chromothriptic childhood tumor combination screen, cell-based, BGB or cisplatin IC20 combos (AID 1671460; in the data active = inhibition above about 80%;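 also: cells exposed to compounds for 96 hours before viability readout; 0% = vehicle and 100% = killing control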); conditions: Human astrocytes, drug combinations, stronger effect = higher value
# [16] = growth inhibition of BT084 medulloblastoma cells, cell-based, ICGC_MB145, cisplatin and BGB IC40 combos (AID 1671461; in the data active = inhibition above about 80%;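 also: cells exposed to drugs for 96 hours; 0% = vehicle DMSO and 100% = high DMSO full killing control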); conditions: drug combinations, stronger effect = higher value
# [17] = growth inhibition of RCMB18 medulloblastoma cells, cell-based, cisplatin and BGB IC40 combos (AID 1671462; in the data active = inhibition above about 80%;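 also: cells exposed to compound for four days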); conditions: stronger effect = higher value
# [18] = growth inhibition of CRL1545 osteosarcoma cells, cell-based, cisplatin and BGB IC20 combos (AID 1671464; in the data active = inhibition above about 80%;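 also: cells exposed to compound for 96 hours before readout; 0% = vehicle DMSO and 100% = high DMSO killing control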); conditions: stronger effect = higher value
# [19] = SU-DIPG-XXV glioma cell viability, MIPE5.0 library, qHTS (AID 1347068; cut-off not given, nearly all actives have IC50 up to about 30 µM;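 as to IC50: cells exposed to compound for 48 hours before viability readout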)
# [20] = sensitizers of A549 cells to miR-34 induction, primary screen, imaging, A549 dox-inducible miR-34, nuclei and caspase counts (AID 1347080;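 active = compounds whose cell count with miR-34 switched on is under 0.7 times the count with it off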); conditions: A549 miR-34 inducible, Hoechst nuclei count, 48 h
# [21] = inhibitors of Cryptococcus chitosan production, flow cytometry, Cibacron Brilliant Red staining (AID 1347148; call rule not given here;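 also: compound exposure lasted three days at 37 degrees C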); conditions: Cryptococcus neoformans chitosan, stronger effect = lower value; at 10 µM unless noted
# [22] = viability loss in pontine glioma line – cell-based, SU-DIPG-XXV, MIPE5.0, CellTiter-Glo, qHTS, dose response (AID 1347065); conditions: CellTiter-Glo ATP luminescence;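 also: cells exposed to compound for 48 hours before ATP readout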
# [23] = survival rescue of mitochondrial mutant cells in low glucose, primary screen, MELAS cybrids, Rieske KO mouse fibroblasts, CellTiter-Glo (AID 1508586;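 active = mean z-score across replicates of 1.96 or higher in either the MELAS or the Rieske mutant cell line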;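 also: z relative to plate mean and SD of compound and empty wells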)
# [24] = measured here: combination with BGB IC40, at 0.05 µM
# [25] = measured here: with BGB IC20 combination, at 0.5 µM
# [26] = measured here: with cisplatin IC20 combination, at 0.5 µM
# [27] = measured here: combination with cisplatin, at 0.5 µM
# [28] = measured here: combination with cisplatin, at 5 µM
# [29] = stronger effect = lower value, cell number ratio, induced over uninduced
# [30] = measured here: relative caspase fold change +Dox/-Dox
# [31] = measured here: total cells with miR-34 induction, stronger effect = lower value
# [32] = measured here: total cells without miR-34 induction
smiles,measurement,setting,value
O=C(CCCCCCNC(=O)c1cnc(N(c2ccccc2)c2ccccc2Cl)nc1)NO,AC50,[1],8.33 µM (active)
same,AC50,[2],3.72 µM (active)
same,AC50,[3],7.42 µM (active)
same,inhibition,"[4]; at 0.5 µM, stronger effect = higher value",-18.4% (inactive)
same,inhibition,"[4]; measured here: combination with BGB IC20, at 0.005 µM",-0.623%
same,inhibition,"[4]; measured here: combination with BGB IC40, at 0.005 µM",-22.7%
same,inhibition,[4]; [24],-0.542%
same,inhibition,"[4]; measured here: combination with cisplatin, at 0.5 µM, stronger effect = higher value",-15.1%
same,inhibition,"[4]; measured here: combination with cisplatin, at 5 µM, stronger effect = higher value",99.5%
same,inhibition,"[5]; BGB combo, at 5 µM",50.4%
same,inhibition,[5]; at 0.5 µM,18.7% (inactive)
same,inhibition,"[5]; cisplatin combo, at 5 µM",56.8%
same,inhibition,[5]; [25],15.8%
same,inhibition,[5]; [26],22.8%
same,inhibition,"[5]; single agent, at 5 µM",62.1%
same,inhibition,"[6]; BGB IC20 combo, at 0.005 µM",12.6%
same,inhibition,"[6]; BGB IC40 combo, at 0.005 µM",-39.2%
same,inhibition,"[6]; BGB IC40 combo, at 0.05 µM",39.9%
same,inhibition,[6]; at 0.5 µM,-20.1% (inactive)
same,inhibition,"[6]; cisplatin combo, at 0.05 µM",37.5%
same,inhibition,"[6]; cisplatin combo, at 0.5 µM",-17.2%
same,inhibition,"[6]; cisplatin combo, at 5 µM",-24.9%
same,inhibition,"[6]; measured here: 5 uM single agent, at 5 µM",-20.1%
same,inhibition,[7]; at 0.5 µM,-5.6% (inactive)
same,inhibition,[7]; [24],-9.58%
same,inhibition,[7]; [27],-15.4%
same,inhibition,[7]; [28],66.7%
same,inhibition,[8]; at 0.5 µM,-4.65% (inactive)
same,inhibition,"[8]; measured here: with BGB IC20, at 0.5 µM",-17.2%
same,inhibition,"[8]; measured here: with BGB IC20, at 5 µM",33.1%
same,inhibition,"[8]; measured here: with cisplatin IC20, at 0.5 µM",-7.92%
same,inhibition,"[8]; measured here: with cisplatin IC20, at 5 µM",47.7%
same,inhibition,"[8]; single agent, at 5 µM",54%
same,inhibition,[9]; at 0.5 µM,-36.3% (inactive)
same,inhibition,"[9]; measured here: combination with BGB at IC20, at 0.5 µM",-46.5%
same,inhibition,"[9]; measured here: combination with cisplatin at IC20, at 0.5 µM",-0.706%
same,inhibition,[10]; at 0.5 µM,7.2% (inactive)
same,inhibition,"[10]; measured here: combo with BGB at IC20, at 0.5 µM",-0.477%
same,inhibition,"[10]; measured here: combo with cisplatin at IC20, at 0.5 µM",8.58%
same,inhibition,[11]; at 0.5 µM,8.33% (inactive)
same,inhibition,"[11]; measured here: inhibition with BGB combination, at 0.05 µM",-28.3%
same,inhibition,"[11]; measured here: inhibition with cisplatin combination, at 0.05 µM",-17.7%
same,inhibition,[12]; at 0.5 µM,-16.9% (inactive)
same,inhibition,[12]; [27],-6.73%
same,inhibition,[12]; [28],81%
same,inhibition,[13]; at 0.5 µM,-11.7% (inactive)
same,inhibition,"[13]; measured here: BGB combination, at 0.5 µM",-16.5%
same,inhibition,"[13]; measured here: BGB combination, at 5 µM",16.3%
same,inhibition,"[13]; measured here: cisplatin combination, at 0.5 µM",-18%
same,inhibition,"[13]; measured here: cisplatin combination, at 5 µM",30.9%
same,inhibition,"[14]; BGB combination, concentration series, at 5 µM",70.5%
same,inhibition,[14]; at 0.5 µM,15.1% (inactive)
same,inhibition,"[14]; cisplatin combination, concentration series, at 5 µM",83%
same,inhibition,[15]; at 0.5 µM,10.7% (inactive)
same,inhibition,"[15]; measured here: combo with BGB IC20, at 0.5 µM",11.7%
same,inhibition,"[15]; measured here: combo with cisplatin IC20, at 0.5 µM",14%
same,inhibition,[16]; at 0.5 µM,2.48% (inactive)
same,inhibition,"[16]; cisplatin combination, at 0.5 µM",7.21%
same,inhibition,"[16]; cisplatin combination, at 5 µM",78.9%
same,inhibition,"[16]; measured here: BGB IC40 combination 0.05 uM, at 0.05 µM",-0.825%
same,inhibition,"[16]; single agent, at 5 µM",65%
same,inhibition,[17]; at 0.5 µM,-4.94% (inactive)
same,inhibition,"[17]; cisplatin combo, at 5 µM",64.2%
same,inhibition,"[17]; measured here: BGB IC40 combination, at 0.05 µM",-4.49%
same,inhibition,[17]; [27],5.58%
same,inhibition,"[17]; single agent, at 5 µM",31.8%
same,inhibition,[18]; at 0.5 µM,32.3% (inactive)
same,inhibition,[18]; [25],16.7%
same,inhibition,[18]; [26],40.1%
same,inhibition,"[18]; single agent, at 0.05 µM",-5.85%
same,inhibition,"[18]; single agent, at 5 µM",88.6%
CNC(=O)[C@H](Cc1c[nH]c2ccccc12)NC(=O)[C@@H](CC(=O)NO)CC(C)C,outcome,[1],inactive
same,outcome,[2],inactive
same,outcome,[3],inactive
same,outcome,[19],inactive
same,fold change,[20]; [29],1.03 (inactive)
same,fold change,[20]; [30],0.925
same,cell count,[20]; [31],4790
same,cell count,[20]; [32],4630
same,fold fluorescence,[21],4.97 [at 128.7 µM] (inactive)
COc1ccc(Oc2cc(NCCC(F)(F)F)c3ncc(-c4ccc(C(=O)NC5CC5)c(C)c4)n3n2)c(F)c1F,AC50,[1],0.059 µM (active)
same,AC50,[22],0.372 µM (active)
CC#Cc1cncc(-c2ccc3c(c2)[C@@]2(N=C(C)C(N)=N2)C2(CCC(OC)CC2)C3)c1 (some centres undefined),outcome,[1],inactive
same,outcome,[2],inactive
same,outcome,[19],inactive
Cc1c(F)cc(C(=O)NC2CC2)cc1-c1ccc(C(=O)NCC(C)(C)C)cn1,outcome,[1],inactive
same,outcome,[2],inactive
same,outcome,[3],inactive
same,outcome,[19],inactive
same,fold change,[20]; [29],0.832 (inactive)
same,fold change,[20]; [30],0.447
same,cell count,[20]; [31],7400
same,cell count,[20]; [32],8890
same,z-score,"[23]; MELAS cybrid survival, CellTiter-Glo 48 h, stronger effect = higher value",-0.46 (inactive)
same,z-score,"[23]; Rieske KO mouse fibroblast survival, CellTiter-Glo 72 h",0.488
CCN(CC)CCCC[C@H](NC(=O)[C@H](CC(C)C)NC(=O)[C@H](C)NC(=O)[C@H](Cc1ccccc1)NC(=O)c1ccc(C(C)(C)C)cc1)C(=O)N[C@@H](CO)C(=O)OC,outcome,[1],inactive
same,outcome,[22],inactive
same,outcome,[3],inactive
same,outcome,[19],inactive
Cc1nnc(C[C@@H]2C=C(c3ccc(Cl)cc3)c3ccccc3-n3c(C)nnc32)o1,AC50,[1],26.3 µM (active)
same,AC50,[22],14.8 µM (active)
same,AC50,[3],18.6 µM (active)
CCOc1cc(C(=O)N2CCC(N3CCN(C)CC3)CC2)ccc1Nc1ncc2c(n1)N(C1CCCC1)c1ccccc1C(=O)N2C,AC50,[1],23.5 µM (active)
same,AC50,[22],20.9 µM (active)
same,AC50,[3],26.3 µM (active)
same,IC50,[19],20.9 µM (active)
CCCNC(=O)c1cn2ncnc(Nc3cc(C(=O)NC4CC4)ccc3C)c2c1C,outcome,[1],inactive
same,outcome,[22],inactive
same,outcome,[3],inactive
same,outcome,[19],inactive
COc1ccc2[nH]c3c(c2c1)CCN[C@]31CS[C@@H]2c3c(OC(C)=O)c(C)c4c(c3[C@H](COC1=O)N1[C@@H]2[C@H]2c3c(cc(C)c(OC)c3O)C[C@@H]([C@@H]1O)N2C)OCO4,AC50,[1],0.000959 µM (active)
same,AC50,[22],0.0034 µM (active)
same,AC50,[3],0.00135 µM (active)
Cc1c(NC(=O)c2cc3c(s2)CCCC3)cccc1-c1cn(C)c(=O)c(Nc2ccc(C3C(=O)N(C)CCN3C)cc2)n1 (centres undefined),AC50,[1],23.5 µM (active)
same,AC50,[22],18.6 µM (active)
same,AC50,[3],18.6 µM (active)
COc1ccc(C(=O)N2CCN(C(=O)/C=C/c3ccc(Br)cc3)CC2)cc1,outcome,[1],inactive
same,outcome,[22],inactive
same,outcome,[3],inactive
same,outcome,[19],inactive
CCC[C@H](N[C@H]1CCc2cc(F)cc(F)c2C1)C(=O)Nc1cn(C(C)(C)CNCC(C)(C)C)cn1,AC50,[1],33.2 µM (active)
same,AC50,[22],18.6 µM (active)
same,AC50,[3],23.5 µM (active)
COc1cccc(-c2c(C)n(Cc3c(F)cccc3C(F)(F)F)c(=O)n(C[C@H](NCCCC(=O)O)c3ccccc3)c2=O)c1F,outcome,[1],inactive
same,outcome,[22],inactive
same,outcome,[3],inactive
same,outcome,[19],inactive
CC[C@@H](Oc1cccc(CN(CCCOc2ccc(OC)cc2)c2nc3ccccc3o2)c1)C(=O)O,outcome,[1],inactive
same,outcome,[22],inactive
same,outcome,[3],inactive
same,outcome,[19],inactive
COc1ccc2[nH]c(C(=O)N3CCC(CC(C)(C)O)CC3)cc2c1,outcome,[1],inactive
same,outcome,[22],inactive
same,outcome,[3],inactive
